# Data as given in PubChem BioAssay (EPA / NIEHS).
# Several values for one entry are separate records, joined by “and”; a condition that tells them apart may be missing. Equal values may be shown once. Results filed as inconclusive are left out. Activity calls are given as the source filed them. How the source made its calls, unless noted: active means hit-call score of the fitted dose curve at least 0.9, where 1 is the maximum; inconclusive means response in the unintended direction; inactive means score below 0.9.
# Tests used:
# [1] = CCTE_Padilla_ZF_144hpf_TERATOSCORE: (Legacy) CCTE's 144 Hour Post-fertilization zebrafish Assay Teratoscore, Padilla Lab (AID 2283679; active means hit-call score of the fitted dose curve at least 0.9, where 1 is the maximum; inactive means score below 0.9;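 on AC50: zebrafish embryos with chorions exposed by immersion from 6-8 hpf to 5 dpf with daily renewal; teratogenicity score from eye scoring of death hatching and malformations at 144 hpf; higher score means more developmental defects relative to DMSO baseline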)
# How it was run: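 Larvae scored by eye at 144 hpf for death, hatching and malformations after a day in clean Hanks'. Before that, daily-renewed exposure at 80 uM (0.4% DMSO, 26C) from roughly 6-8 hpf through 5 dpf, 4 embryos per chemical.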
# [2] = read-out: xenobiotic metabolism (CYP1A2), CYP1A2 (gene 1544); test: CLD_CYP1A2_24hr: CellzDirect (CLD) Gene Expression Assay for xenobiotic metabolism (CYP1A2) at 24 hours (AID 2283683)
# How it was run: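 CYP1A2 mRNA induction measured by quantitative nuclease protection (chemiluminescent) in human primary hepatocytes 24 h after multi-concentration chemical dosing with daily fresh solutions. DMSO (0.2%) baseline; positive-direction fitting; morphology-based cytotoxicity noted.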
# [3] = read-out: ABC Transporter (ABCB1), ABCB1 (gene 5243); test: CLD_ABCB1_24hr: CellzDirect (CLD) Gene Expression Assay for ABC Transporter (ABCB1) at 24 hours (AID 2283684)
# How it was run: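 ABCB1 mRNA induction versus 0.2% DMSO vehicle was read by qNPA chemiluminescence at 24 h. Cultured human hepatocytes from two donor preparations received daily fresh dosing, and phase-contrast cytotoxicity calls were annotated alongside the data.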
# [4] = read-out: Cytochrome P450 2B6 (Homo sapiens) (UniProt P20813); test: CLD_CYP2B6_24hr: CellzDirect (CLD) Gene Expression Assay for xenobiotic metabolism (CYP2B6) at 24 hours (AID 2283686)
# How it was run: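 qNPA chemiluminescent measurement of mRNA at 24 hours in human primary hepatocyte cultures from two donor preparations, with daily fresh dosing and 0.2% DMSO vehicle as baseline. Morphology-based cytotoxicity flagged yes/no.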
# [5] = read-out: organic anion transporter (SLCO1B1), SLCO1B1 (gene 10599); test: CLD_SLCO1B1_24hr: CellzDirect (CLD) Gene Expression Assay for organic anion transporter (SLCO1B1) at 24 hours (AID 2283690)
# How it was run: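 SLCO1B1 mRNA induction read at 24 h by quantitative nuclease protection assay (chemiluminescence), analyzed against DMSO baseline. Human hepatocyte cultures from separate donors received fresh dosing solutions daily; vehicle 0.2% DMSO; cytotoxicity flagged by phase-contrast morphology.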
# [6] = read-out: Glyceraldehyde-3-phosphate dehydrogenase (Homo sapiens) (UniProt P04406); test: CLD_GAPDH_24hr: CellzDirect (CLD) Gene Expression Assay for Baseline Control (Glyceraldehyde 3-phosphate dehydrogenase) at 24 hours (AID 2283692)
# How it was run: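 GAPDH baseline-control readout: qNPA chemiluminescent mRNA signal in human primary hepatocytes harvested 24 h after daily dosing, normalised to 0.2% DMSO with positive fitting direction; cytotoxicity annotated by phase-contrast morphology.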
# [7] = read-out: sulfotransferase (SULT2A), SULT2A1 (gene 6822); test: CLD_SULT2A_24hr: CellzDirect (CLD) Gene Expression Assay for sulfotransferase (SULT2A) at 24 hours (AID 2283694);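 on AC50: potency for increased SULT2A1 mRNA level as induction over DMSO baseline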
# How it was run: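 mRNA is measured by qNPA: probe hybridisation, S1 nuclease digestion, chemiluminescence, in lysates from human primary hepatocytes harvested 24 h after daily dosing. Vehicle was 0.2% DMSO. Phase-contrast microscopy flagged cytotoxicity (yes/no).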
# [8] = read-out: alkyl and aryl transferase (GSTA2), GSTA2 (gene 2939); test: CLD_GSTA2_24hr: CellzDirect (CLD) Gene Expression Assay for alkyl and aryl transferase (GSTA2) at 24 hours (AID 2283693)
# How it was run: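 GSTA2 transcript levels were quantified by quantitative nuclease protection assay in primary human hepatocytes 24 h after daily dosing with fresh solutions at multiple concentrations; 0.2% DMSO vehicle as baseline, cytotoxicity flagged morphologically.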
# [9] = read-out: Cytochrome P450 3A4 (Homo sapiens) (UniProt P08684); test: CLD_CYP3A4_24hr: CellzDirect (CLD) Gene Expression Assay for xenobiotic metabolism (CYP3A4) at 24 hours (AID 2283689)
# How it was run: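 CYP3A4 mRNA induction read by quantitative nuclease protection (chemiluminescence) 24 hr after dosing. Cultured human hepatocytes (two donor preparations) treated daily, vehicle 0.2% DMSO; phase-contrast morphology annotates cytotoxicity.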
# Sequence of Glyceraldehyde-3-phosphate dehydrogenase (Homo sapiens) (P04406 whole entry, looked up): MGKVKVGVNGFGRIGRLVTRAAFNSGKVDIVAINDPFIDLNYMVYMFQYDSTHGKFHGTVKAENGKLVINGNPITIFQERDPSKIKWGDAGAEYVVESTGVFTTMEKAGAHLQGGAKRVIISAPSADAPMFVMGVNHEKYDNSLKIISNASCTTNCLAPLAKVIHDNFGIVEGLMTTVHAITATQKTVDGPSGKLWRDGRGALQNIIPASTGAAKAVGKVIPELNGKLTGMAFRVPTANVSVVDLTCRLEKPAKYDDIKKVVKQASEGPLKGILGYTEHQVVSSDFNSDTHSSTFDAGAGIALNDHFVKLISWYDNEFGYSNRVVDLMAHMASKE
# Sequence of Cytochrome P450 3A4 (Homo sapiens) (P08684 whole entry, looked up): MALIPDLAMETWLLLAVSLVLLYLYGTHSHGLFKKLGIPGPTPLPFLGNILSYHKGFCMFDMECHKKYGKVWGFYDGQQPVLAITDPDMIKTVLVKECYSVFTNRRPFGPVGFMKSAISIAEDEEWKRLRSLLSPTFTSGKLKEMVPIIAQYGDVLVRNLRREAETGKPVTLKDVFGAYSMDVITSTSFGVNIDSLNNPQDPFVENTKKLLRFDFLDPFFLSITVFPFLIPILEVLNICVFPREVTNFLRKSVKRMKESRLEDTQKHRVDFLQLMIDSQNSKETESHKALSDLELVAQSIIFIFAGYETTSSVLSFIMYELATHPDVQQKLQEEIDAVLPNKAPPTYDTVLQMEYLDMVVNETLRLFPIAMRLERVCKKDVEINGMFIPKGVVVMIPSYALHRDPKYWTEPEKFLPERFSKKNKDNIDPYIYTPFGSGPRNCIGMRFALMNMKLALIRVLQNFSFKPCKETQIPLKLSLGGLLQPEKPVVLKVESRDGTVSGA
compound,measurement,setting,value
C=CC1(C)OC(=O)N(c2cc(Cl)cc(Cl)c2)C1=O (stereo unspecified),AC50,[1],145 µM (active)
same,AC50,[2],2.47 µM (active)
same,outcome,[3],inactive
same,AC50,[4],7.15 µM (active)
same,outcome,[5],inactive
same,outcome,[6],inactive
same,outcome,[7],inactive
COP(=S)(OC)Oc1nc(Cl)c(Cl)cc1Cl,AC50,[1],34.7 µM (active)
same,AC50,[2],4.43 µM (active)
same,outcome,[3],inactive
same,AC50,[4],5.02 µM (active)
same,outcome,[6],inactive
same,outcome,[8],inactive
same,outcome,[7],inactive
N#CC(CCc1ccc(Cl)cc1)(Cn1cncn1)c1ccccc1 (stereo unspecified),AC50,[1],25.8 µM (active)
same,AC50,[2],1.24 µM (active)
same,outcome,[3],inactive
same,AC50,[4],0.389 µM (active)
same,outcome,[6],inactive
same,outcome,[8],inactive
same,outcome,[7],inactive
COP(N)(=O)SC (stereo unspecified),outcome,[1],inactive
same,outcome,[3],inactive
same,outcome,[5],inactive
same,outcome,[6],inactive
COC(=O)c1ccccc1C(=O)OC,outcome,[1],inactive
same,outcome,[2],inactive
same,outcome,[4],inactive
same,outcome,[5],inactive
same,outcome,[6],inactive
same,outcome,[8],inactive
same,outcome,[7],inactive
O=C(Nc1ccccc1)Nc1ccnc(Cl)c1,AC50,[1],66 µM (active)
same,AC50,[2],7.19 µM (active)
same,AC50,[4],8.15 µM (active)
same,outcome,[5],inactive
CO/C=C(/C(=O)OC)c1ccccc1Oc1cc(Oc2ccccc2C#N)ncn1,AC50,[1],1.46 µM (active) and 4.82 µM (active) and 4.07 µM (active)
same,outcome,[3],inactive
same,AC50,[4],7.02 µM (active)
same,outcome,[8],inactive
same,outcome,[7],inactive
CCOP(=S)(OCC)SCn1c(=O)oc2cc(Cl)ccc21,AC50,[1],13.5 µM (active)
same,AC50,[2],3.97 µM (active)
same,AC50,[4],3.97 µM (active)
same,outcome,[7],inactive
CCNc1nc(Cl)nc(NC(C)C)n1,outcome,[1],inactive
same,AC50,[2],3.11 µM (active)
same,outcome,[3],inactive
same,AC50,[4],3.92 µM (active)
same,outcome,[8],inactive
same,outcome,[7],inactive
OC(c1ccc(Cl)cc1)(c1cncnc1)c1ccccc1Cl (stereo unspecified),AC50,[1],32.2 µM (active)
same,outcome,[2],inactive
same,outcome,[3],inactive
same,AC50,[4],1.24 µM (active)
same,outcome,[8],inactive
same,outcome,[7],inactive
CCCC1COC(Cn2cncn2)(c2ccc(Cl)cc2Cl)O1 (stereo unspecified),AC50,[1],26.5 µM (active)
same,AC50,[2],2.13 µM (active)
same,outcome,[3],inactive
same,AC50,[4],0.668 µM (active)
same,outcome,[7],inactive
CC(C)(C)c1ccc(CSc2cnn(C(C)(C)C)c(=O)c2Cl)cc1,outcome,[2],inactive
same,outcome,[3],inactive
same,outcome,[5],inactive
same,outcome,[8],inactive
same,AC50,[7],20 µM (active)
CS/C(C)=N/OC(=O)N(C)SN(C)C(=O)O/N=C(\C)SC,AC50,[1],32.7 µM (active)
same,outcome,[3],inactive
same,outcome,[8],inactive
CCOc1cc(Oc2ccc(C(F)(F)F)cc2Cl)ccc1[N+](=O)[O-],AC50,[1],13 µM (active)
same,AC50,[2],5.69 µM (active)
same,outcome,[4],inactive
same,AC50,[9],20 µM (active)
same,outcome,[5],inactive
same,outcome,[7],inactive
